HT1080 IDH1KD tx – HT-1080 IDH1 knockdown cell toxicity (counter line); actives 2% (n = 360,000); HT-1080 IDH1 knockdown viability, ATP luminescence, 48 h; Potency, µM (doses to about 46.1 µM), actives largely listed as cytotoxic
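Viability of IDH1-knockdown HT-1080 fibrosarcoma cells was assessed by CellTiter-Glo after 48 h at 37 °C with titrated compound; concentration-effect curves were classified by fit quality and response size.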
HT1080NT lethal – kills 2HG-producing HT-1080-NT fibrosarcoma cells; HT-1080-NT fibrosarcoma viability, CellTiter-Glo ATP luminescence, 48 h; Potency, µM (top dose mostly 46.1 µM), usual class: cytotoxic; actives 1.6% (n = 360,000);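 further: NT is the 2HG producing partner of a matched IDH1 knockdown line; nearly all actives have a fitted effect of over 55% in size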
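A 48-hour cytotoxicity screen used HT-1080-NT cells plated 2 hours before compound delivery. ATP-based CellTiter-Glo luminescence measured viability, normalized to DMSO and no-cell controls.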
IL1B secr inh – blocks inflammasome-driven IL-1 beta release. THP-1 LPS/ATP IL-1B secretion, AlphaLISA, 16 h; hits give low values. activity change, % at 57.5 µM. actives 4.7% (n = 360,000); in the data active means activity change below about -50%; inconclusive means mostly about -30% to -49%
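THP-1 cells pretreated 1 hr with compounds (up to 57.5 uM final), then stimulated with LPS (250 ng/mL final) plus ATP (1.25 mM final); secreted IL-1B measured by AlphaLISA after 16 hr, decreased signal indicating inhibition.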
DT40 TDP1 no CPT – qHTS for Inhibitors of human tyrosyl-DNA phosphodiesterase 1 (TDP1): qHTS in cells in absence of CPT; actives 15% (n = 420,000); Potency, µM (top dose mostly 46.2 µM), usual class: inhibitors; DT40 Tdp1-/- hTDP1 cells, no CPT, ATP luminescence, 48 h; further: nearly all actives have a fitted effect of over 55% in size
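No-CPT arm: Tdp1-/-;hTDP1 DT40 cells (400/well) plus compounds, incubated ≥48 hr at 37 °C. Readout CellTiter-Glo luminescence.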
DT40 TDP1 CPT – DT40-hTDP1 cell growth loss with CPT | actives 12% (n = 420,000) | chicken DT40 Tdp1-/-;hTDP1 cells + 20 nM CPT, ATP luminescence, 48 h | Potency, µM (top dose mostly 46.2 µM), actives largely listed as inhibitors; further: nearly all actives have a fitted effect of over 55% in size
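Cell growth measured by CellTiter-Glo luminescence after a minimum 48 h, 37 C compound exposure with 20 nM CPT in Tdp1-knockout DT40 cells stably expressing hTDP1, seeded 400/well; qHTS titration format.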
Hits are given with their value; – = inactive; ? = inconclusive; · = no result given; [ ] = dose if it differs, or a comment. Only some compounds are listed: those with a hit (about 19% of all), similar ones and a draw of the others. Unless noted, the call rests on the fitted dose curve; in most records, active means well fitted curve in the direction sought with a large enough effect; inconclusive means small, poorly fitted or top-dose-only effect, or another doubt; inactive means no such curve, though single readings can be large; an effect the other way counts as inactive or inconclusive.

SMILES	HT1080 IDH1KD tx	HT1080NT lethal	IL1B secr inh	DT40 TDP1 no CPT	DT40 TDP1 CPT
CCn1cc(C(=O)NCCN(C)C)c(=O)c2cc(F)c(N3CCN(C)CC3)cc21	–	–	?	–	–
NC(=O)c1ccccc1N	–	–	–	–	–
COc1ccc(Cc2nc3ccc(C(=O)NCc4ncc(C)[nH]4)cc3o2)cc1OC	–	–	–	–	–
Cc1ccc(C)c(NC(=O)c2cc(=O)c3ccccc3o2)c1	–	–	–	?	–
CCN(CC)C(=O)C1=C(C)N(Cc2ccc(OC)cc2)C(=O)C(CC(=O)NCc2cccs2)C1 (centres undefined)	–	–	–	?	–
COc1cc(/C=N/NC(=O)c2ccc3c(c2)OCO3)ccc1O	–	–	–	–	–
COc1ccc(Br)cc1CN(C)C(=O)c1ccccc1SCC(=O)N1CCCC1	–	–	-53	?	?
Nc1ccc2c(c1)C(=O)c1cc([N+](=O)[O-])ccc1-2	–	–	?	–	–
O=C(Nc1cc(Cl)cc(Cl)c1)c1cc(S(=O)(=O)N2CCC3(CC2)OCCO3)ccc1F	·	·	·	?	21µM
O=C(NCc1ccccc1)C(C1CC1)n1c(Cc2cc(F)cc(F)c2)nc2ccccc21 (centres undefined)	–	–	–	18µM	?
CCn1c(SCC(=O)NCc2ccco2)nnc1C1CCCC1	–	–	–	–	–
N#CC1=C(O)C(c2ccccc2)n2c1nc(=O)c1ccccc12 (centres undefined)	–	–	–	?	–
Cc1cc(C)c2c(=O)n(CC(=O)Nc3cccc(F)c3)sc2n1	?	?	–	2.31µM	2.31µM
CC(C)(C)C(=O)NNc1nc(-c2ccccc2)c2cc(Br)ccc2n1	–	–	–	13µM	16µM
COc1ccc(NC(=O)C2CCN(S(=O)(=O)c3ccc4[nH]c(=O)ccc4c3)CC2)c(OC)c1	·	·	·	–	–
COc1ccccc1CN(C)C(=O)c1ccccc1SCC(=O)N1CCCC1	–	–	–	–	?
COc1ccc2[nH]c(C)c(CCNC(=S)Nc3ccc(F)cc3)c2c1	–	–	–	23µM	16µM
CCN1C(=S)SC(=O)C1=C1C=C(C)N(Cc2ccco2)C(C)=C1	–	–	–	5.17µM	4.61µM
Cc1ccc(C(=O)N/C(=C/c2ccc(-c3cccc([N+](=O)[O-])c3)o2)C(=O)NC(C)(C)C)cc1	–	–	–	13µM	?
CC1CCC(N2CC(=O)N(C3CCCCC3)C(c3ccc(F)cc3)C2=O)CC1 (centres undefined)	·	·	·	–	–
O=C(c1cccnc1)C1CCCN(Cc2ccc3c(c2)CN(C(=O)c2cn4ccccc4n2)CCO3)C1 (centres undefined)	·	·	·	?	–[9.04 µM]
Cc1ccc(Nc2nc3ccccc3o2)cc1F	–	–	–	10.3µM	8.2µM
CN(C(=O)c1oc(=O)c2ccccc2c1-c1ccccc1)c1cccc(Cl)c1	·	·	·	23.1µM	18.4µM
COc1cc([N+](=O)[O-])cc(/C=N/NC(=O)c2cccnc2)c1O	–	–	–	?	?
COC(=O)CN1C(=O)CSc2ccc(S(=O)(=O)Nc3ccccc3)cc21	·	·	·	–	–
CCOc1ccccc1NC(=O)COC(=O)CSc1ccc(Cl)cc1	–	–	–	–	–
COc1cc2ncnc(NCc3ccc(Cl)cc3)c2cc1OC	–	–	–	?	?
CCN1CCN(C(=O)CS(=O)(=O)Cc2nc(-c3cccc(OC)c3)oc2C)CC1	–	–	–	–	–
Cn1ncc2c(NCc3cccc(Cl)c3)ncnc21	·	·	·	?	15µM
COCCNc1nc(NCCCN(C)C)c2sccc2n1	–	?	–	–	–
